Test results as given in PubChem BioAssay (NCI).
The panel holds about 79,000 compounds, 15% with a hit somewhere; the sample as a whole holds those more often. Unmarked numbers belong to inactive results. The source made the active and inactive calls. Cut-off read from the data, not from the text of the source: active = growth inhibition above about 70%; inactive = the rest.

Assay: NCI Yeast Anticancer Drug Screen. Data for the mgt1 strain (AID 153)
Conditions: S. cerevisiae mgt1 mutant growth inhibition, hits give high values
Protocol: Growth inhibition of yeast strains with defined genetic alterations is measured as a screen for potential anti-cancer activity. Selected strains with alterations in DNA damage repair or cell cycle control were exposed to compounds and growth inhibition was measured relative to vehicle treated controls. The strain used in this assay is mgt1

SMILES | growth inhibition (at 1.2 µM) [%] | growth inhibition (at 3.7 µM) [%] | growth inhibition (at 11.0 µM) [%] | growth inhibition (at 33.0 µM) | growth inhibition (at 100.0 µM)
Nc1cc2c(cc1N)-c1ccccc1C2=O | -3 | -2 | -2 | 1% | 95% (active)
CC(C)C(c1ccccc1)c1ccccc1 | 0 | 0 | -1 | -6% | 55%
O=C1c2ccccc2-c2cc3ccccc3c(=O)n21 | 12 | 2 | 37 | 71% (active) | 76% (active)
Cc1cccc(C)c1NC(=O)CCC(=O)C(C)C(=O)c1ccc(O)cc1 (stereo not given) | -1 | 4 | -3 | -2% | -5%
CC(=O)/C(=C\c1ccc(Cl)c(Cl)c1)C(=O)C(C)CN(C)C (stereo not given) | 6 | -2 | 10 | 46% | 93% (active)
O=Cc1ccccc1C=O | 4 | 9 | 20 | 36% | 91% (active)
CC(C)OP(=O)(OC(C)C)/C(Cl)=N/Nc1ccc([N+](=O)[O-])cc1 | -21 | -29 | 16 | 78% (active) | 94% (active)
Cc1c2cc[n+](CCO)cc2c(C)c2c1[nH]c1ccc(O)cc12 | 22 | 26 | 28 | 35% | 45%
